From PubChem BioAssay
Hits are enriched below; roughly 4% of the tested compounds scored in any of these assays.
TROY signal inh: blocks TROY-dependent signaling in reporter cells; Q293 LMP1-TROYcd NF-kB luciferase reporter, 4 h; inhibition, % at 10 µM; actives 0.98% (n = 360,000);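 active = compounds whose plate-normalised and pattern-corrected inhibition of the luciferase reporter signal at the single screening dose is 50% or more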
Peg3 prom inh: reduces Peg3 promoter-driven luciferase expression in HeLa; inhibition, % at 20 µM; actives 1.7% (n = 360,000); HeLa PEG-Prom luciferase reporter, luminescence, overnight;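 active = inhibition of at least 50% at 20 µM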
KKLEB cytotox: counter-screen for CF NF-kB inhibitors: cytotoxicity | KKLEB CF airway cells viability, ATPlite luminescence, overnight; active compounds read low; cells stimulated with P. aeruginosa culture filtrate | activity change (cytotoxicity), % at 5 µM | actives 0.36% (n = 360,000) | AID 602141;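 active = corrected activity change at or below -50% at 5 µM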
TWEAK Fn14 block: blocks TWEAK-Fn14 interaction in a reporter cell assay; TWEAK-stimulated Fn14 reporter cells, luciferase luminescence, 8 h; actives 2% (n = 360,000); inhibition, % at 10 µM; in the data active = inhibition above about 50%
CF NFkB block: inhibitors of cystic fibrosis induced NF-kB; KKLEB NF-kB-GFP reporter, PAF-induced, GFP fluorescence overnight; inhibition, % at 5 µM; actives 0.86% (n = 360,000); AID 588850;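 active = at least 50% inhibition at 5 µM, scaled per plate between neutral and stimulator controls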;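 also: PAF is a Pseudomonas aeruginosa culture filtrate used as stimulus; plate controls were PAF-stimulated DMSO wells for no effect and unstimulated DMSO wells for full effect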
HIF-2a block: HIF-2a inhibition. 786-0 RCC cells HIF-2a reporter, luciferase luminescence, overnight. actives 0.72% (n = 360,000). inhibition, % at 18.8 µM;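 active = inhibition of the luminescence signal of 40% or more relative to plate controls, in a single-dose primary screen at 18.75 µM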
The depositor's hits bear a star; x = no result given.

SMILES	TROY signal inh	Peg3 prom inh	KKLEB cytotox	TWEAK Fn14 block	CF NFkB block	HIF-2a block
Cc1c(C(=O)NCc2ccc(Cl)c(Cl)c2)sc(=O)n1Cc1ccc(C(=O)N(C)C)cc1	24	21	5	20	0	12
Cc1ccc(SCc2cc(=O)[nH]c(SCC(=O)Nc3cc(Cl)ccc3Cl)n2)cc1	59*	14	7	-12	5	20
COc1ccc(C(=O)Cn2c(C)nc([N+](=O)[O-])c2Br)cc1	16	26	-12	50*	33	21
c1ccc(CN2CCC(Nc3nc(-c4cccs4)nc4ccccc34)CC2)cc1	20	75*	-18	-40	5	22
Cc1ccc(S(=O)(=O)Nc2cccc(C(=O)N3CCCC3)c2)cc1F	3	8	2	3	-10	-2
CCCCNc1c(-c2ccc(OC)c(SC(C)CC)c2)nc2ccc(Cl)cn12 (centres undefined)	-14	6	-1	-4	-4	-37
Oc1c(C(Nc2nc3ccccc3s2)c2ccco2)ccc2cccnc12 (centres undefined)	14	-67	-20	57*	-41	-231
COC(=O)c1sccc1N/N=C/c1cccc(Oc2ccccc2)c1	71*	-123	14	53*	-5	-83
C[C@@H]1CN([C@@H](C)CO)C(=O)CCCn2nncc2CO[C@H]1CN(C)C(=O)Nc1cccc(Oc2ccccn2)c1	-2	12	18	-7	-51	9
O=C(O)c1ccc(-c2noc(-c3ccccc3F)n2)cc1	-7	-15	5	52*	0	-61
CC(C)c1noc2ncc(C(=O)c3cc(Cl)cc(Cl)c3O)cc12	62*	37	-7	10	27	13
N#Cc1ccc(-c2ccc(Cl)cc2)nc1SCC(=O)c1cccc(Cl)c1	2	86*	-17	-51	9	16
O=C(Nc1ccccn1)c1ccc(-c2ccccc2)cc1	54*	1	-55*	89*	-15	11
Cc1cccc(-n2ncc3c(NNC(=O)c4ccco4)ncnc32)c1	-22	-17	5	-7	-1	-43
C/C=C/c1cccc(-c2nc(C(=O)N3CCCCC3)cc3c2[C@@H](CCO)N(C(=O)NC(C)C)C3)c1	-2	x	x	-5	x	3
CC(C)(C)c1nn(-c2ccccc2)c2[nH]c(=O)c(CNc3ccc4c(c3)OCCO4)cc12	82*	-19	16	96*	57*	-28
CC1CN(c2ccc([N+](=O)[O-])c(NCCOc3ccc(Cl)cc3)c2)CC(C)N1 (centres undefined)	-106	77*	-18	-101	-11	-16
O=C(CCCN1C(=O)/C(=C\c2ccccc2)SC1=S)Nc1ccc(O)cc1	16	83*	-10	12	10	61*
CCc1c(C)c2ccc(OCC(=O)OC)cc2oc1=O	-6	3	4	-23	-4	14
OCCN1CCN(c2ncnc3c2c(-c2ccccc2)cn3-c2ccc(Br)cc2)CC1	10	35	-9	-11	14	17
CC(C)CN1CCC(C(=O)NC(c2ccc(F)cc2)c2ccc3ccccc3n2)CC1 (centres undefined)	-8	-16	-5	4	3	-36
CCOc1cccc(-c2ccc3nncn3c2)c1	-15	-6	-1	-1	1	-5
CCOc1ccc(NC(=O)CN2CCN(C(=O)C3CCCO3)CC2)cc1 (centres undefined)	-4	-6	5	93*	-24	11
Cc1ccc(Cl)cc1N1CCN(S(=O)(=O)c2cc3c(cc2C)NC(=O)CO3)CC1	23	15	-3	11	11	-15
O=C(Nc1ccccc1)c1nc[nH]c1C(=O)NCCNC(=O)c1[nH]cnc1C(=O)Nc1ccccc1	9	41	-11	17	66*	-5
SMILES	TROY signal inh	Peg3 prom inh	KKLEB cytotox	TWEAK Fn14 block	CF NFkB block	HIF-2a block
CC(C)=C1C2CCC1C1C(=O)N(NC(=O)COc3ccc(C(C)(C)C)cc3)C(=O)C21 (centres undefined)	-6	55*	-3	-19	7	13
Clc1cccc(Cc2c(-c3ccco3)nc3c4ccccc4ccn23)c1	0	x	x	69*	x	-211
COc1ccc(OC)c(S(=O)(=O)Nc2cc3c4c(c2)C(C)C(=O)N4CCC3)c1 (centres undefined)	57*	-18	6	-8	-1	16
CC1(C)CC(=O)C=C(Nc2ccc3c(c2)OCCO3)C1	50	-33	5	70*	-8	27
O=C(Nc1nc2c(Cl)cccc2s1)c1ccc([N+](=O)[O-])o1	22	-12	1	14	-25	-154
CCCCNc1c(-c2ccc(OC)c(SC(C)CC)c2)nc2ccc(C)cn12 (centres undefined)	15	100*	-18	41	41	-34
Cc1ccc(NC2=C(N3CCCCC3)C(=O)c3ccccc3C2=O)cc1	27	3	-2	64*	-2	-154
Cc1noc(C)c1S(=O)(=O)Nc1ccc2c(c1)CC(=O)N([C@H](C)CO)C[C@H](C)[C@@H](CN(C)CC1CC1)O2	-4	0	9	-5	-8	18
Cc1ccc(/C(N)=N/OC(=O)CN(C)S(=O)(=O)c2ccc(C)cc2)cc1	27	22	-8	4	-40	18
CCOCCOC(=O)c1[nH]c2c(c1C)C(=O)CC(c1ccc(OC)c(OC)c1)C2 (centres undefined)	7	21	8	21	21	0
Cc1ccc(NC2=CC(=O)C(=O)c3ccccc32)c(C)c1	74*	42	-4	75*	77*	-37
Cc1nn(-c2ccc(F)cc2)c2sc(C(=O)OCC(=O)N3CCC(C)CC3)cc12	-7	22	-3	-15	-23	13
COc1cccc2c1C(=O)c1c(O)c3c(c(O)c1C2=O)CC(O)(C(=O)CO)CC3OC1CC(N(C)C)C(O)C(C)O1 (centres undefined)	57*	93*	-37	97*	76*	38
O=c1cnnc(Nc2ccc(F)cc2)[nH]1	1	-4	-7	10	-13	8
O=c1oc(-c2ccccc2)nc2sc3c(c12)CCCC3	-32	-173	-9	53*	4	-366
CCCC(C(=O)NC(C)(C)C)N(CC1CCCO1)C(=O)CNS(=O)(=O)c1ccc(F)cc1 (centres undefined)	-5	-8	-3	85*	3	12
Cc1ccc(CNC(=O)C2CCC(=O)N(Cc3ccccc3F)C2)s1 (centres undefined)	-38	-53	-11	-17	12	-74
CC(C)=CCC[C@H](C)C[C@@H]1Cc2[nH][nH]c(=O)c2[C@@H](c2ccc(F)cc2)O1	-9	x	x	-2	x	7
COc1ccc(NC(=O)O/N=C/c2c(C)nn(C(C)(C)C)c2C)cc1	65*	-187	-1	-10	-16	-148
COC(=O)N1C(=O)[C@](Cc2ccccc2)(c2ccccc2)N1C(=O)OC	-24	16	-21	10	49	-72
COc1ccc2nc3cc(Cl)ccc3c(Nc3cc(C(C)C)c(O)cc3C)c2c1	26	105*	-56*	63*	38	-4
O=C(/C=C/c1ccc(Cl)c([N+](=O)[O-])c1)Nc1ccc(N2CCCC2)c(Cl)c1	-16	10	-24	0	26	4
